Pf growth 96h: Primary qHTS for delayed death inhibitors of the malarial parasite plastid, 96 hour incubation; P. falciparum luciferase reporter growth, 96 h; Potency, µM (doses to about 28.7 µM), for inactives: at the highest dose activity change, negative = inhibition, usual class: inhibitors; actives 6.9% (n = 320,000); AID 504834, 2011; further: on the % scale 0 is the no-effect control and ±100 the full control effect
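Delayed-death screen, second-generation endpoint: infected erythrocytes, 2% hematocrit, 0.05% parasitemia final; 96 hours at 37 C, 5% CO2; luciferase detection reagent; luminescence decrease equals reduced growth.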
Pf growth 48h: Primary qHTS for delayed death inhibitors of the malarial parasite plastid, 48 hour incubation; Potency, µM (doses to about 28.7 µM), for inactives: at the highest dose activity change, negative = inhibition, most hits filed as inhibitors; AID 504832, 2011; actives 5.9% (n = 310,000); P. falciparum luciferase growth in erythrocytes, 48 h; further: on the % scale 0 is the no-effect control and ±100 the full control effect
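Firefly luciferase activity from engineered P. falciparum reports growth; inhibitors lower the luminescent signal. Cultures contained 2% hematocrit erythrocytes at 0.1% final parasitemia.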
VACV mCherry inh: qHTS for Stage-Specific Inhibitors of Vaccinia Orthopoxvirus: mCherry Reporter Primary qHTS; actives 0.63% (n = 310,000); Potency, µM (titrated, usually from 36.5 µM), inactives show at the top dose activity change, negative = inhibition, most hits filed as inhibitors; Vaccinia virus mCherry reporter infection, fluorescence; calls by dose curve; tested in A549 cells; further: on the % scale 0 is the no-effect control and ±100 the full control effect; nearly all actives have a fitted effect of over 35% in size
HCV inh: qHTS Assay for Inhibitors of Hepatitis C Virus (HCV). actives 3.4% (n = 340,000). Potency, µM (top dose mostly 41.8 µM), for the others: at the top dose activity change, negative = inhibition, most hits filed as inhibitors. Huh7.5.1 HCVcc-Cre infection, luciferase reporter, 44 h; further: on the % scale 0 is the no-effect control and ±100 the full control effect
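Antiviral activity was scored by luciferase reporter output from cells infected with HCVcc-Cre (~0.5 moi) in presence of compound, 44 h infection period, cells seeded 1,000/well 4 h prior.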
NS1 inh: qHTS Assay for Inhibitors of Influenza NS1 Protein Function. actives 0.4% (n = 270,000). AID 2326, 2010. Potency, µM (titrated, usually from 46.1 µM), for inactives: top-dose activity, positive = more growth; calls by dose curve; further: actives are rising curves; nearly all actives have a fitted effect of over 50% in size
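Recovery from NS1-induced slow growth read by OD600 in budding yeast switched to galactose assay medium (pH 6.0, -URA) at 1:100 dilution. Compound 23 nl per well; the matching strain lacking NS1 serves as control.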
Vaccinia Venus: qHTS for Stage-Specific Inhibitors of Vaccinia Orthopoxvirus: Venus Reporter Primary qHTS | Potency, µM (series often up to 36.5 µM), without a hit: top-dose activity change, negative = inhibition, usual class: inhibitors | Vaccinia virus Venus reporter expression, fluorescence | actives 0.46% (n = 330,000); calls by dose curve; tested in A549 cells; further: on the % scale 0 is the no-effect control and ±100 the full control effect; nearly all actives have a fitted effect of over 30% in size
* = called active by the depositor; i = inactive; ? = inconclusive; / = no result given; [ ] = remark or other dose. Shown are actives, neighbours in structure and some others; about 11% of the full set was active somewhere. Unless noted, the call rests on the fitted dose curve; in most records, active means well fitted inhibition curve with a large enough effect; inconclusive means small, poorly fitted or top-dose-only effect, or another doubt; inactive means no such curve, though single readings can be large or run the other way. Potency means the concentration at half of the fitted maximal effect.

SMILES	Pf growth 96h	Pf growth 48h	VACV mCherry inh	HCV inh	NS1 inh	Vaccinia Venus
CCn1c(/C=C2\C(=O)N(C(C)C)c3ccccc32)nc2ccccc2c1=O	?	3.7µM*	?	?	-6.3%	-28.4%
O=C(c1cc(COc2ccc(F)cc2F)on1)N1CCN(C2CCCC2)C(=O)C1	-12.0%	8.28µM*	-14.6%	-11.4%	-58.9%	-19.3%
CC1CCN(CC(CS(=O)(=O)c2ccc([N+](=O)[O-])cc2)N2CCC(C)CC2)CC1 (configuration not stated)	?	?	?	5.01µM*	2.4%	?
O=C(Nc1ccc(S(=O)(=O)Nc2ncccn2)cc1)c1ccccc1	1.17µM*	0.0%	/	17.1%	19.7%	/
COc1ccc(S(=O)(=O)N2CCCCCC2)cc1C(=O)NCc1cccs1	?	14.7µM*	-18.5%	?	/	-20.8%
CCCN1C=CC(=C/C=C(\C#N)C(=O)OCC)C=C1	107.3%	92.9%	/	/	13.5%	/
CCOC(=O)C1=C(C)NC2=C(C(=O)c3ccccc32)C1c1ccc([N+](=O)[O-])o1 (configuration not stated)	?	13.1µM*	-12.0%	-11.7%	0.0%	-21.2%
Cc1nn(-c2ccccc2)c(N)c1C(c1ccccc1)c1c(C)nn(-c2ccccc2)c1N	13.1µM*	?	-0.7%	8.3%	8.2%	-8.1%
CCCCn1c(N)c(N(CCOC)C(=O)COC(=O)c2ccccc2OCC)c(=O)[nH]c1=O	3.6%	-10.5%	i	10.9%	7.6%	-14.8%
CCn1c2ccccc2c2cc(C3C(C#N)=C(C)NC(C)=C3C#N)ccc21	0.1%	?	-7.0%	11.2µM*	-40.5%	-17.5%
CCN(CC)c1ccc(/C=N/NC(=O)c2cccc(S(=O)(=O)Nc3ccccc3OC)c2)c(O)c1	11.7µM*	9.28µM*	2.51µM*	10µM*	23.8%	?
Cc1ccc(Sc2sc(=O)n(C)c2S(=O)(=O)c2ccc(C)cc2)cc1	-2.2%	26.4%	/	-1.5%	/	/
COC(=O)c1cc(OC)c(OC)cc1NC(=O)CCNC(=O)c1ccco1	-19.9%	0.0%	i	-12.6%	-1.0%	4.9%
CC(CN(C)C)CN1c2ccccc2Sc2ccccc21 (configuration not stated)	?	13.1µM*	-3.7%	?	/	-23.3%
NS(=O)(=O)c1ccc(O)c(NC(=O)c2ccc([N+](=O)[O-])cc2)c1	?	-54.5%	-4.3%	-1.6%	3.4%	-4.9%
CC(=O)OC(C(=O)NC1CCCCC1)c1cccc(C)c1 (configuration not stated)	?	27.6%	-9.4%	18.6%	10.7%	-5.5%
CN(c1ccccc1)S(=O)(=O)c1ccc(C(=O)Nc2nnc(-c3ccco3)o2)cc1	7.38µM*	?	?	?	/	-23.0%
CC(=O)Nc1ccc(S(=O)(=O)Oc2cccc(N3C(=O)C4CC=CCC4C3=O)c2)cc1 (configuration not stated)	2.33µM*	/	/	-28.9%	-2.6%	/
CCCN1CCN(C(=O)C2CCCN(c3ncnc4c3nc3n4CCCCC3)C2)CC1 (configuration not stated)	-5.2%	?	-6.7%	-4.4%	3.9%	-4.3%
COc1ccc(C=NOCC(=O)OCC(=O)Nc2ccc(OC)cc2)cc1	/	/	-9.0%	14.9%	/	-2.2%
CCN1CCN(C2=C(NS(=O)(=O)c3ccc(Br)cc3)C(=O)c3ccccc3C2=O)CC1	?	2.62µM*	/	?	1.4%	/
CCOC(=O)N1CCN(S(=O)(=O)c2cc([N+](=O)[O-])ccc2C)CC1	131.4%	12.9%	/	5.0%	7.8%	/
Cc1ccc(CN(C(=O)c2cc(=O)c3cc(C)cc(C)c3o2)C2CCS(=O)(=O)C2)cc1 (configuration not stated)	9.28µM*	3.29µM*	/	1.3%	-5.2%	/
COc1ccc(N2CC(C(=O)N[C@@H](C)C(=O)N[C@H](CO)c3ccccc3)CC2=O)cc1 (some centres not stated)	-0.7%	48.2%	27.3%	-2.9%	0.9%	1.2%
Cc1cc(C)c(N(C(=O)Cn2nnc3ccccc32)C(C(=O)NC(C)(C)C)c2ccsc2)c(C)c1 (configuration not stated)	?	?	?	-7.1%	8.2%	-20.0%
SMILES	Pf growth 96h	Pf growth 48h	VACV mCherry inh	HCV inh	NS1 inh	Vaccinia Venus
CC(=O)Nc1ccc(C(=O)Nc2cc(C(F)(F)F)ccc2-n2cnc3ccccc32)cc1	28.7%	-0.3%	-11.6%	0.9%	-1.3%	-22.5%
CCC(C)(C)n1nnnc1C(c1ccc(C)cc1)N1CCN(Cc2cccnc2)CC1 (configuration not stated)	-3.9%[5.75 µM]	13.1µM*	/	15.8%	0.8%	-18.9%
CN(C)c1ccc(Sc2ccc3nc(N)nc(N)c3c2)cc1	/	/	4.47µM*	/	/	5.01µM*
COc1cc(OC)c2c(-c3ccccc3)cc(=O)oc2c1C(CCN1CCN(c2ccccc2)CC1)c1ccc(N(C)C)cc1 (configuration not stated)	4.15µM*	5.22µM*	?	?	-2.0%	-14.0%
COCCn1c(C)cc(C(=O)COc2ccc(N(C)S(=O)(=O)c3ccc(C)cc3)cc2)c1C	?	9.28µM*	-10.3%	?	/	-17.1%
Cc1ccc2c(c1)c1c(c(=O)n(-c3ccccc3C)c(=O)n1CC(=O)NCC1CCCO1)n2C (configuration not stated)	9.28µM*	?	10.6%	-25.7%	6.7%	-2.8%
CCCCCn1nc(C(=O)N2CCc3ccccc32)c2ccccc2c1=O	?	10.4µM*	/	?	/	/
CC1CCN(CCCCOc2cccc(Br)c2)CC1	2.62µM*	?	-2.1%	?	-10.9%	-28.6%
O=C(N/N=C\c1cccc(O)c1)c1ccncc1	/	/	/	/	-3.8%	/
